CYP2C9 act – CYP2C9 (human) activation; P11712; recombinant CYP2C9, luciferin-H conversion, luminescence; hits give high values; factor 1 = untreated enzyme, 0 = blocked; activation factor at 5 µM; actives 1.4% (n = 96,000); AID 1024;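 active means activation factor of 2 or more for CYP2C9 at a 5 µM dose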;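 further: 0 = sulfaphenazole-blocked wells and 1 = vehicle-only wells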
CYP2C19 activ – activators of human cytochrome P450 2C19; 96,000 tested, under 10 active; recombinant CYP2C19, luciferin-H EGE luminescence; hits give high values; 0 = fully inhibited enzyme, 1 = untreated enzyme; activation factor at 5 µM; P33261; AID 1025;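 active means activation factor of at least 2 at 5 µM in the primary screen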;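 further: 0 = wells with 2.5 mM tranylcypromine and 1 = vehicle-only wells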
Target sequence (P33261 whole entry, looked up): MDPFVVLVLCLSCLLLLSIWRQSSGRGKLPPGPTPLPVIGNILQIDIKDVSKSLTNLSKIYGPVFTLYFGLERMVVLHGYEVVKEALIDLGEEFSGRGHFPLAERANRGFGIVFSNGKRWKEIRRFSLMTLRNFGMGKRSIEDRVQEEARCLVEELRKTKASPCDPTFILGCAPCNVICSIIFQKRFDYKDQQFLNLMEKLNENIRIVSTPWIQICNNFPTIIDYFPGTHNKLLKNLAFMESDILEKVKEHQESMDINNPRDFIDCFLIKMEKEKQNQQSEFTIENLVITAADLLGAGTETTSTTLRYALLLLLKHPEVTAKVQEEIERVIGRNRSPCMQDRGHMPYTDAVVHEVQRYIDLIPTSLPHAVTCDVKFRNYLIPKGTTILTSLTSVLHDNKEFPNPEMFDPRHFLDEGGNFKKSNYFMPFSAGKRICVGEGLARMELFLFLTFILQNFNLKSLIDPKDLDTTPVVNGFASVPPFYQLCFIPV
MRP-1 activ – activators of MRP-1; H69AR cells + doxorubicin, viability rescue, CellTiter-Glo; viability increase, % at 10 µM; actives 0.61% (n = 140,000);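 active means viability gain under doxorubicin at or above a set limit, the compound median plus 3 SD, cut at about 4.7% in these data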;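 further: MRP-1 overexpressing cells given doxorubicin 25 µM after compound pretreatment; 18-22 h compound pretreatment then 72 h with doxorubicin before readout; 0% = doxorubicin-only wells and 100% = vehicle-treated cells without doxorubicin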
MRP resist rev – reverses drug resistance mediated by MRP; differential viability (reversal), % at 10 µM; AID 602; actives 0.04% (n = 85,000); H69AR cells + 2 uM doxorubicin, CellTiter-Glo, 72 h;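 active means viability drop by adding the cancer drug above about 55%, with treated viability meeting a 40% cutoff, limit read from the data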;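 further: viability without doxorubicin minus viability with 2 µM doxorubicin for each compound; larger differential means the compound sensitizes cells more to doxorubicin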
CYP2C9 inh – human CYP2C9 inhibition. P11712. CYP2C9 Supersomes, luciferin-H conversion, luminescence. inhibition, % at 5 µM. actives 20% (n = 96,000). AID 777;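 active means blocking of liver enzyme CYP2C9 beyond about 50% at 5 µM, limit read from the data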
CYP2C19 inhib – human CYP2C19 inhibition | actives 21% (n = 96,000) | P33261 | AID 778 | CYP2C19 Supersomes, luciferin-H EGE luminescence, 30 min | inhibition, % at 5 µM;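 active means CYP2C19 inhibition above a set limit at 5 µM in the primary screen, cut at about 50% in these data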;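 further: plate controls were negative control wells for no effect and 2.5 mM tranylcypromine positive control for full effect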
* marks the source's active call; other numbers are inactive results; x = no result shown. Hits are enriched below; roughly 21% of the tested compounds scored in any of these assays.

SMILES	CYP2C9 act	CYP2C19 activ	MRP-1 activ	MRP resist rev	CYP2C9 inh	CYP2C19 inhib
COc1ccc(CNC(=S)N/N=C/c2ccc(O)c(OC)c2)cc1	x	x	-3	x	x	x
COc1ccc(N(CC(=O)Nc2cc(C)on2)S(=O)(=O)c2cc(C)ccc2C)cc1	0	0	-4	-26	95*	98*
CCOC(=O)CC(=O)CSc1[nH]c(=O)cc(C)c1C#N	0.7	0.9	-3	3	26	14
O=C(COC(=O)c1ccccc1NC(=O)c1ccco1)Nc1ccc2c(c1)OCO2	0.4	0.8	-2	-24	58*	17
S=C(NCc1cccnc1)Nc1ccc(Cl)cc1	0.6	0.6	-4	x	35	39
COc1cc(N=c2ssnc2Cl)cc(OC)c1	0	0.5	-2	-13	100*	48
CCCn1c(SCC(=O)c2c[nH]c3ccccc23)nnc1-c1ccncc1	x	x	-2	x	x	x
Cc1cc(Cl)ccc1NC(=S)NCCN1CCOCC1	x	x	-3	x	x	x
CCN1C(=O)C(Cc2nc3ccccc3c(=O)n2C)c2ccccc21 (configuration not stated)	0.4	0.4	-5	-9	60*	57*
COC(=O)Nc1ccc(OC)c(OC)c1	0.9	0.9	1	12	10	9
CCOC(=O)N1CCN(C(=S)Nc2cc(OC)c(OC)cc2C(=O)OC)CC1	1	0	-4	x	2	98*
Cc1ccc(N2C(=O)C3C4CC(=O)C(c5ccccc54)C3C2=O)cc1C (configuration not stated)	x	x	-1	x	x	x
CC(=O)Nc1cccc(NS(=O)(=O)c2cccc3nsnc23)c1	0.6	0.4	-2	-17	37	57*
CCOC(=O)c1c(C)c2c(n1C)CCC/C2=N\O	0.7	0.4	-2	12	33	60*
O=C(CN(Cc1cccs1)C(=O)CSc1nnc(COc2ccccc2)o1)NC1CCCCC1	x	x	1	-16	x	x
Cc1c(S(=O)(=O)N2CCc3ccccc3C2)c(=O)n(C)c(=O)n1C	1	0.9	-1	15	-5	12
CC(CCc1ccccc1)NC(=O)c1cncc(Br)c1 (configuration not stated)	0.8	0.7	-1	14	15	31
CCOC(=O)/C=C1\SCC(=O)N1CC(O)CN1C(=O)CS/C1=C\C(=O)OCC	1	0.8	0	x	-2	16
N#Cc1ccc(CSc2nnc(COc3ccccc3)n2-c2ccccc2)cc1	0.3	0.2	-1	-1	67*	76*
O=S(=O)(NCCOc1ccccc1)c1ccc2ccccc2c1	2.1*	1	-1	x	-105	2
CCCCn1nnnc1SCC(=O)c1ccc(C)c(C)c1	0.6	0.1	-1	10	41	90*
O=C(Cn1ncc2c(=O)oc3ccccc3c21)NCCCN1CCCC1=O	0.9	0.2	0	10	11	80*
C=CC[n+]1c(-c2ccc(OCC)cc2)csc1NNC(=O)Nc1ccccc1	0.9	0.9	1	3	13	6
C=CCNC(=O)COc1ccc(Br)cc1Cl	0.6	0.1	-1	10	43	93*
CCCNS(=O)(=O)c1ccc(OCC(=O)NCc2ccc3c(c2)OCO3)cc1	0.4	0.5	0	-16	62*	54*
SMILES	CYP2C9 act	CYP2C19 activ	MRP-1 activ	MRP resist rev	CYP2C9 inh	CYP2C19 inhib
Cc1ccc(NC(=O)c2cn(CCC#N)nc2-c2cccs2)c([N+](=O)[O-])c1	x	x	-1	x	x	x
O=c1cc(CSc2ccc(Cl)cc2)nc(N2CCCCC2)[nH]1	0.7	1	1	x	34	5
O=C(CCc1ccccc1)Nc1ccc(N2CCCCC2)cc1	x	x	-3	x	x	x
Cc1c(NC(=O)c2cc(CC(C)C)on2)c(=O)n(-c2ccccc2)n1C	0.9	0.9	2	-12	14	6
CC(=O)c1c(C(C)=O)c(C)n(CCCCn2c(C)c(C(C)=O)c(C(C)=O)c2C)c1C	x	x	x	19	x	x
CC(C)N(Cc1nc(-c2ccccc2)no1)C(=O)c1ccc(Cl)cc1	0.2	0.2	0	6	80*	79*
Cc1ccccc1S(=O)(=O)Cc1ccc(C(=O)N2CCN(c3ccc(F)cc3)CC2)o1	0.6	0.5	-2	-32	44	47
CCc1nc(SCC(=O)NNC(=O)C(C)C)c2ccccc2n1	1.4	0.8	0	x	-37	18
Cc1cc(C)cc(OCCCOc2cccc3cccnc23)c1	1.4	0.1	0	x	-42	87*
COc1ccc(Cc2nnc(SCC(=O)Nc3ncc(C)s3)o2)cc1	0.9	0.9	-1	13	11	6
CC1(C)Cc2c(C#N)c(N)sc(=S)c2CO1	0.3	0.8	-1	5	68*	17
CC(=O)C1=C(C)Nc2ncnn2C1c1cccc(OCc2ccccc2)c1 (configuration not stated)	1.1	0.9	0	-3	-13	11
N/C(=C/C(=O)c1ccccc1O)C(F)(F)F	x	x	0	x	x	x
O=C(CSc1ccc2nnc(-c3ccccc3)n2n1)N1CCCCC1	x	x	x	-7	x	x
COC(=O)[C@H](CCSC)NC(=O)Nc1ccc(C)c(C)c1	0.8	0.4	-2	0	22	62*
O=C(CN1C(=O)COc2ccccc21)NCc1ccc(C(=O)O)cc1	1	1.1	-1	1	-1	-9
CSc1nsc(SCc2ccc(Cl)cc2)n1	0.9	0.2	-1	23	13	82*
C/C(=N/NC(=O)CN1CCN(S(=O)(=O)c2ccc(Br)cc2)CC1)c1ccco1	x	x	1	x	x	x
O=C(Cn1ncc2c(=O)oc3ccccc3c21)NC1CC1	0.9	1	-1	x	11	4
Cc1ccc(C)c(NC(=O)CS(=O)(=O)c2c[nH]c3ccccc23)c1	3.1*	0.3	-3	7	-212	70*
CCOc1cccc(C(=O)NC2CCCCC2)c1	1.3	0.3	0	7	-30	68*
C/C(CC(=O)Nc1ccc(Cl)cc1Cl)=N\NC(=O)c1ccco1	x	x	-1	x	x	x
CN(C(=O)Cn1c(=O)n(CCCCC(=O)NC2CCCC2)c(=O)c2ccccc21)C1CCCCC1	x	x	x	14	x	x
O=C1C(=C(c2ccccc2)c2ccccc2)Nc2ccccc21	0.1	0.4	-5	x	89*	64*
CCOC(=O)C1=C(C)Nc2nc(SCc3cccnc3)nn2C1c1ccc(OC)cc1 (configuration not stated)	0.3	0.7	-1	-2	66*	26
Brc1ccc(NCc2nnc3n2CCCCC3)cc1	1	0.4	-2	20	1	64*
